Results on 31 compounds are retold here after PubChem BioAssay (NCATS).

Records with an inconclusive call do not appear. Where a call stands in place of a potency, no number is given. Calls of active or inactive are those of the source. Calls come from the whole dose curve; as a rule, active = well fitted inhibition curve with a large enough effect; inconclusive = small, poorly fitted or top-dose-only effect; inactive = flat fitted curve, though single readings scatter.

The nature of this experiment: P-glycoprotein substrates identified in KB-8-5-11 adenocarcinoma cell line, qHTS therapeutic library screen (AID 1346987). Note: nearly all actives have a fitted effect of over 65% in size. The gist of the method: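 P-gp-mediated resistance screen: KB-8-5-11 cells treated 72 h with compounds in dose-response. CellTiter-Glo viability.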
Background: In qHTS, concentration-response curves come from the screen itself.
Potency is the fitted concentration of half-maximal effect.

As to `CC(=O)N1CCN(Cc2ccc([C@H](C)Nc3nccc(N4C(=O)OC[C@@H]4C(C)C)n3)cc2)CC1`, the Potency entry was “inactive”. The same measure, in the same setting: under `Nc1nc2c(c(=O)[nH]1)C[C@@H](CCc1ccc(C(=O)N[C@@H](CCC(=O)O)C(=O)O)cc1)CN2` stands 58 nM (active). Take `CC(C)CC(=O)O[C@@H]1OC=C(CO[C@@H]2O[C@H](CO)[C@@H](O)[C@H](O)[C@H]2O)[C@H]2[C@@H]3O[C@H]3[C@@](O)(CO)[C@@H]12`: the Potency result was “inactive”. For `C[C@@H]1CN(Cc2ccccc2)C[C@H]1c1nc2c(cnn2C2CCOCC2)c(=O)[nH]1`, the Potency entry was “inactive”. Take `CN1C2CCC1CC(OC(=O)[C@H](CO)c1ccccc1)C2` (stereo partly specified): the Potency result was “inactive”. Take `C=C(C(=O)OC)C1C(O)CC2(C)C(O)CCC(=O)C2C1O` (stereo unspecified): the Potency entry is “inactive”. With `COC(=O)CCC(=O)OC[C@]1(C)CCC[C@@]2(C)C3CC[C@]4(C)C=CC3(CCC12)C4` (stereo partly specified), the Potency result was “inactive”. Turning to `CC(NC(=O)CCc1nc2ccccc2c(=O)[nH]1)c1ccccc1` (stereo unspecified), the Potency entry is “inactive”. Still for that read-out and setting: under `COC(=O)C1(C)c2[nH]c3ccccc3c2CCN1C(=O)CCl` (stereo unspecified) stands 10300 nM (active). Turning to `CCc1cnn2c(NCc3ccc[n+]([O-])c3)cc(N3CCCCC3CCO)nc12` (stereo unspecified), the Potency is 206 nM (active).

Consider `CCOCCn1nc(CC)c2nc(N3CCC(C(=O)O)CC3)nc(Nc3cc(C)ccn3)c21`, for which the Potency result was “inactive”. As for `C=C1CN(Cc2ccc(C(=O)Nc3ccccc3N)cc2)C(=O)c2ccccc21`, the Potency is 1300 nM (active).

Regarding `Cc1cc(C(N)=O)ccc1-n1c(CCC(=O)O)ccc1-c1ccc(-n2ccnc2)cc1`, the Potency entry is “inactive”. Take `Cc1cc(-c2cc(O)ccc2Cl)cc2nnc(Nc3ccc(OCCN4CCCC4)cc3)nc12`: the Potency was 4610 nM (active). Turning to `C[C@@H]1O[C@@H](O[C@H]2[C@H](O)[C@@H](C(=O)O)O[C@@H](O[C@H]3CC[C@@]4(C)C(CC[C@]5(C)C4CC=C4C6CC(C)(C)CC[C@]6(C(=O)O)CC[C@]45C)C3(C)C)[C@@H]2O[C@@H]2OC[C@@H](O)[C@H](O)[C@H]2O)[C@H](O)[C@H](O)[C@H]1O` (stereo partly specified), the outcome was “inactive [at 9.29 µM]”. In the case of `Cc1cc(O)cc(O[C@@H]2O[C@H](CO)[C@@H](O)[C@H](O)[C@H]2O)c1`, the Potency result is “inactive”. Still for that read-out and setting: under `C=CC(C)(C)c1[nH]c2ccccc2c1C[C@@H]1NC(=O)[C@H](Cc2c[nH]c3ccccc23)NC1=O` stands “inactive”; under `O=C(/C=C/c1ccc(O)cc1)OC1[C@H](O)CC(O)(C(=O)O)C[C@H]1O` (stereo partly specified), “inactive”; under `Cc1cc(C(=O)Nc2cccc(C(=O)Nc3cccc(C(F)(F)F)c3)c2)on1`, “inactive”. Still for that read-out and setting: under `O=[N+]([O-])c1cccc2[nH]c(CNc3nc(N4CCOCC4)nc4c3ncn4-c3ccsc3)nc12` stands 103 nM (active). As for `COC(=O)N1CCC(n2ncc3c(N4CCOCC4)nc(-c4ccc(NC(=O)Nc5ccc(CO)cc5)cc4)nc32)CC1`, the Potency is 2590 nM (active). For the compound `O=S(=O)(c1ccc(S(=O)(=O)n2cnc3ccccc32)cc1)N1CCCCCC1`, the Potency result was “inactive”. With `COC(=O)CC(C)(O)CC(=O)OCc1ccc(O[C@@H]2O[C@H](CO)[C@@H](O)[C@H](O)[C@H]2O)cc1` (stereo partly specified), the Potency result was “inactive”. Still for that read-out and setting: under `COC(=O)Cc1cc2c(c([N+](=O)[O-])c1)N(C(=O)CC[C@H](N)C(=O)O)CC2` stands “inactive”. As to `CCOCc1nc2c(N)nc3ccccc3c2n1CC(C)(C)O`, the Potency result was “inactive”. Take `COc1cc(/C=C/C(=O)OC[C@H]2O[C@@](CO)(O[C@H]3O[C@H](CO)[C@@H](O)[C@H](O)[C@H]3O)[C@@H](OC(=O)/C=C/c3ccc(O)c(OC)c3)[C@@H]2O)ccc1O`: the Potency entry is “inactive”. As to `CO/N=C(/C(=O)N[C@@H]1C(=O)N2C(C(=O)O)=C(Cn3ccc(=N)n3CCO)CS[C@H]12)c1csc(N)n1`, the Potency result is “inactive”. Turning to `CC1(C)CC[C@]2(C(=O)O[C@@H]3O[C@H](CO[C@@H]4O[C@H](CO)[C@@H](O)[C@H](O)[C@H]4O[C@@H]4O[C@H](CO)[C@H](O)[C@H](O)[C@H]4O)[C@@H](O)[C@H](O[C@@H]4O[C@H](CO)[C@@H](O)[C@H](O)[C@H]4O)[C@H]3O)CC[C@]3(C)C(=CCC4[C@@]5(C)CC[C@H](O[C@@H]6OC[C@@H](O)[C@H](O)[C@H]6O)[C@@](C)(C(=O)O)C5CC[C@]43C)[C@@H]2C1` (stereo partly specified), the outcome is “inactive [at 9.29 µM]”.

Consider `O=C1NC(Cc2ccccc2)C(=O)N2CCCC12` (stereo unspecified), for which the Potency entry is “inactive”.

For the compound `CNS(=O)(=O)CC1CCC(N(C)c2ncnc3[nH]ccc23)CC1` (stereo unspecified), the Potency result is “inactive”. For the compound `C=C1C(OC2OCC(O)C(O)C2O)CC2C(C)(C)C(O)CCC2(C)C1CC/C(C)=C\CO` (stereo unspecified), the Potency entry is “inactive”.
